Source: PubChem BioAssay (EPA / NIEHS)
Calls of active or inactive are those of the source. The calls were made as follows: active = hit-call score of the fitted dose curve at least 0.9, where 1 is the maximum; inactive = score below 0.9.

Columns and labels:
[1] = ATG_CRE_CIS: Attagene CIS-FACTORIAL HepG2 Assay for human cAMP Responsive Element (CRE) binding protein 3 (AID 2282926); conditions: HepG2 CRE cis-reporter, Attagene multiplexed mRNA; actives raise or lower the signal
In short: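 Cells carrying cis-regulated reporter constructs respond through their own endogenous factors. After 24 h treatment, RNA is reverse-transcribed, amplified, labelled and sized by capillary electrophoresis; up- and down-regulation are both scored against vehicle.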

[2] = target: CCAAT/enhancer-binding protein beta (Homo sapiens) (UniProt P17676); experiment: ATG_C_EBP_CIS: Attagene CIS-FACTORIAL HepG2 Assay for human CCAAT/Enhancer Binding Protein (C/EBP) beta (AID 2282927); conditions: HepG2 Attagene cis-factorial transcription factor reporter; actives raise or lower the signal
CCAAT/enhancer-binding protein beta (Homo sapiens), sequence (P17676 whole entry, looked up): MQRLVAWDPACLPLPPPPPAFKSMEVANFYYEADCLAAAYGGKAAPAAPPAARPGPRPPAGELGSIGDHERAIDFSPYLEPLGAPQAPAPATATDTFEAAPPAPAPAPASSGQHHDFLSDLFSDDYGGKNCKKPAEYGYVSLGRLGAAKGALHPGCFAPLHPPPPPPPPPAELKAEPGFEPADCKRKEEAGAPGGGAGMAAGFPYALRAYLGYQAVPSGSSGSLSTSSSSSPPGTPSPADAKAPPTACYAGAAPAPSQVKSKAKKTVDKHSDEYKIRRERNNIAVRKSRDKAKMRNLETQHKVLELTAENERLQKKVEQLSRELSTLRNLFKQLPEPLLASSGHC
In short: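 Endogenous transcription factor activity in human liver HepG2 cells is inferred from induction of a CEBPB-linked reporter mRNA. Exposure lasts 24 h; activity is fitted in both directions relative to DMSO.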

[3] = ATG_CMV_CIS: Attagene CIS-FACTORIAL HepG2 Assay for human CMV (Internal Marker) (AID 2282928); conditions: HepG2 CMV promoter reporter, transcription factor profiling; actives raise or lower the signal;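 also: endpoint acts as a background internal control marker rather than a target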
In short: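 Reporter transcripts from transfected HepG2 cells are isolated after 24 h of chemical dosing, reverse-transcribed and amplified. Fragments labeled with 6-FAM are cut with HpaI and quantified by capillary electrophoresis; DMSO defines baseline.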

[4] = ATG_DR4_LXR_CIS: Attagene CIS-FACTORIAL HepG2 Assay for human Liver X Receptor (LXR), DR4 submotif (AID 2282929); conditions: HepG2 Attagene DR4 cis-reporter, mRNA transcription; actives raise or lower the signal
In short: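 HepG2 cells transiently transfected with cis-promoter-driven multiplexed reporter units (DR4 element) were dosed for 24 h. Reporter mRNA was quantified by RT-PCR, fluorescent primer extension, HpaI digestion and capillary electrophoresis; bidirectional fitting versus DMSO baseline.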

[5] = target: Aryl hydrocarbon receptor (Homo sapiens) (UniProt P35869); experiment: ATG_Ahr_CIS: Attagene CIS-FACTORIAL HepG2 Assay for human Aryl Hydrocarbon Receptor (Ahr) (AID 2282930); conditions: HepG2 AhR cis-factorial reporter transcription; actives raise or lower the signal
Aryl hydrocarbon receptor (Homo sapiens), sequence (P35869 whole entry, looked up): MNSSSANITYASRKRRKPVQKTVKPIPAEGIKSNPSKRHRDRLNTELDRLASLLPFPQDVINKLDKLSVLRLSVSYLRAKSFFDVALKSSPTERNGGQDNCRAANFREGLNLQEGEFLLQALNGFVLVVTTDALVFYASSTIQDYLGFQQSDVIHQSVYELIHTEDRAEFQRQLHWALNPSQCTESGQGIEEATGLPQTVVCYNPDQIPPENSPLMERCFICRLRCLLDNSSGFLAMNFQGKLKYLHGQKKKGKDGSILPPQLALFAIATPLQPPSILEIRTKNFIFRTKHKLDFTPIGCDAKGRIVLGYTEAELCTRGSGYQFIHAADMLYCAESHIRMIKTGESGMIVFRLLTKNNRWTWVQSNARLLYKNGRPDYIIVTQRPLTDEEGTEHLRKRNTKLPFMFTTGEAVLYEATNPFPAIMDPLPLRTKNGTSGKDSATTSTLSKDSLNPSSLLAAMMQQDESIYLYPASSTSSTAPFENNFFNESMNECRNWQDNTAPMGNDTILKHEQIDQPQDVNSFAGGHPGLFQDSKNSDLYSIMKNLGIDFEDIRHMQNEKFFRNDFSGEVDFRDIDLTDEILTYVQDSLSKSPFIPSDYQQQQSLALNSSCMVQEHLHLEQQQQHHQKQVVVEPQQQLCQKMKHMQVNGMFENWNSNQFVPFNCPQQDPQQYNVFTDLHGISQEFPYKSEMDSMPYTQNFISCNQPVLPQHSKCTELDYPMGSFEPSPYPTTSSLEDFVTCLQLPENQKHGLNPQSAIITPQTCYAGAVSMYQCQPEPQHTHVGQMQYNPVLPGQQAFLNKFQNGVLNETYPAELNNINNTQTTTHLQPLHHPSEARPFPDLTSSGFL
In short: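 Transient MRTU transfection of HepG2 → 24 h compound exposure → total RNA, oligo(dT) RT → PCR, 6-FAM extension, HpaI cut → CE fluorescence. DMSO = baseline; bidirectional curve fit.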

[6] = ATG_AP_1_CIS: Attagene CIS-FACTORIAL HepG2 Assay for human Activator Protein 1 (AP-1) (AID 2282931); conditions: HepG2 Attagene cis-factorial AP-1 reporter mRNA; actives raise or lower the signal
In short: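 HepG2 cells transiently transfected with cis-element-driven multiplex reporter units; 24 h compound exposure. Reporter mRNA quantified by RT-PCR, FAM-labelled fragments resolved by capillary electrophoresis; bidirectional fit versus DMSO baseline.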

[7] = ATG_AP_2_CIS: Attagene CIS-FACTORIAL HepG2 Assay for human Activator Protein 2 (AP-2) (AID 2282932); conditions: HepG2 AP-2 cis-reporter, Attagene transcription factor profiling; actives raise or lower the signal
In short: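 Transiently transfected HepG2 cells are exposed to chemical for 24 h. Reporter transcripts are then measured as fluorescence following RT-PCR and capillary separation, and gain- or loss-of-signal is fitted relative to DMSO.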

[8] = ATG_BRE_CIS: Attagene CIS-FACTORIAL HepG2 Assay for human Bone Morphogenetic Protein (BMP) Response Element (BRE) (AID 2282933); conditions: HepG2 BMP response element reporter, Attagene transcription factor profiling; actives raise or lower the signal
In short: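 Endogenous transcription factor activity at a BMP response element was monitored in transfected HepG2 cells 24 h after dosing. Fluorescent RT-PCR products were resolved by capillary electrophoresis, and activity was fitted in both directions versus DMSO.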

[9] = target: Transcription factor E2F1 (Homo sapiens) (UniProt Q01094); experiment: ATG_E2F_CIS: Attagene CIS-FACTORIAL HepG2 Assay for human E2F Transcription Factor 1 (AID 2282935); conditions: HepG2 Attagene cis-reporter, E2F reporter RNA transcripts; actives raise or lower the signal
Transcription factor E2F1 (Homo sapiens), sequence (Q01094 whole entry, looked up): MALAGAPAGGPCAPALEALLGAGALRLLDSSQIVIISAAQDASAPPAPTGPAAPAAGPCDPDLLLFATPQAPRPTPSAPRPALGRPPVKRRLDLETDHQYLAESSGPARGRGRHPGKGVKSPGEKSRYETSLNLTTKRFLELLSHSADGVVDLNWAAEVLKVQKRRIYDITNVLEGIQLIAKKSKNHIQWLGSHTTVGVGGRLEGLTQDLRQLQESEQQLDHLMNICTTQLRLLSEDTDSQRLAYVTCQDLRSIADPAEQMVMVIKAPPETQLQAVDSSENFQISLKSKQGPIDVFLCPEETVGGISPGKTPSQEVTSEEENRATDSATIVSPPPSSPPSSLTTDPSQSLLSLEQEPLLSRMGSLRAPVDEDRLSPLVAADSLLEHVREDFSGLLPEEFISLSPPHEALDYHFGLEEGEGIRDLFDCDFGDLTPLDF
In short: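 Fluorescent RT-PCR products, digested with HpaI for 2 h at 37 C, are separated by capillary electrophoresis. Source RNA comes from transfected HepG2 cultures treated for 24 h.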

[10] = ATG_E_Box_CIS: Attagene CIS-FACTORIAL HepG2 Assay for human Enhancer Box (E-box) (AID 2282936); conditions: HepG2 E-box cis-reporter transcription, actives raise or lower the signal
In short: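 Fluorescent reporter fragments separated by capillary electrophoresis gave the signal; mRNA came from HepG2 cells transfected with cis-element reporters and treated 24 h. Curves fitted bidirectionally relative to DMSO controls.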

[11] = ATG_M_61_CIS: Attagene CIS-FACTORIAL HepG2 Assay for M61 Transcription Factor (Internal Marker) (AID 2282937); conditions: HepG2 Attagene CIS-FACTORIAL M61 internal marker reporter; actives raise or lower the signal
In short: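 HepG2 cells transiently transfected with cis-element-driven multiple reporter transcription units, dosed for 24 h. Reporter mRNA measured by RT-PCR, 6-FAM primer-extension labelling, HpaI digestion and capillary electrophoresis; bidirectional fit versus DMSO baseline.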

[12] = ATG_EGR_CIS: Attagene CIS-FACTORIAL HepG2 Assay for human Early Growth Response 1 (EGR1) (AID 2282938); conditions: HepG2 Attagene CIS-FACTORIAL EGR reporter mRNA; actives raise or lower the signal
In short: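 HepG2 cells transiently transfected with cis-promoter-driven multiplexed reporter transcription units; reporter mRNA measured 24 h after compound dosing by RT-PCR, 6-FAM primer extension, HpaI digestion and capillary electrophoresis. Bidirectional fit versus DMSO baseline.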

[13] = ATG_M_19_CIS: Attagene CIS-FACTORIAL HepG2 Assay for M19 Transcription Factor (Internal Marker) (AID 2282939); conditions: HepG2 Attagene CIS-FACTORIAL M19 internal marker reporter; actives raise or lower the signal
In short: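 Background-control endpoint from a multiplexed HepG2 reporter panel. Cells carrying cis-regulated reporter constructs are treated 24 h, then reporter transcripts are amplified, fluorescently labelled and sized by capillary electrophoresis. DMSO defines baseline.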

[14] = ATG_ERE_CIS: Attagene CIS-FACTORIAL HepG2 Assay for Estrogen Response Element (ERE) (AID 2282940); conditions: HepG2 ERE cis-reporter, Attagene RNA transcript; actives raise or lower the signal
In short: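 Cells used were human hepatoma HepG2, transfected with multiple reporter transcription units under cis-regulatory promoters. Reporter mRNA, read 24 h post-dosing via fluorescent RT-PCR products on capillary electrophoresis, was fitted bidirectionally relative to DMSO.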

[15] = ATG_Ets_CIS: Attagene CIS-FACTORIAL HepG2 Assay for human Erythroblast Transformation Specific (ETS) (AID 2282941); conditions: HepG2 ETS cis-reporter transcription, actives raise or lower the signal
In short: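 Bidirectional fit versus DMSO of reporter mRNA signal, detected by RT-PCR and capillary electrophoresis in HepG2 cells transiently transfected with cis-element reporters and dosed 24 h.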

[16] = target: Hepatocyte nuclear factor 3-beta (Homo sapiens) (UniProt Q9Y261); experiment: ATG_FoxA2_CIS: Attagene CIS-FACTORIAL HepG2 Assay for human Forkhead box A2 (FOXA2) (AID 2282942); conditions: HepG2 cis-reporter transcription factor activity, 24 h; actives raise or lower the signal
Hepatocyte nuclear factor 3-beta (Homo sapiens), sequence (Q9Y261 whole entry, looked up): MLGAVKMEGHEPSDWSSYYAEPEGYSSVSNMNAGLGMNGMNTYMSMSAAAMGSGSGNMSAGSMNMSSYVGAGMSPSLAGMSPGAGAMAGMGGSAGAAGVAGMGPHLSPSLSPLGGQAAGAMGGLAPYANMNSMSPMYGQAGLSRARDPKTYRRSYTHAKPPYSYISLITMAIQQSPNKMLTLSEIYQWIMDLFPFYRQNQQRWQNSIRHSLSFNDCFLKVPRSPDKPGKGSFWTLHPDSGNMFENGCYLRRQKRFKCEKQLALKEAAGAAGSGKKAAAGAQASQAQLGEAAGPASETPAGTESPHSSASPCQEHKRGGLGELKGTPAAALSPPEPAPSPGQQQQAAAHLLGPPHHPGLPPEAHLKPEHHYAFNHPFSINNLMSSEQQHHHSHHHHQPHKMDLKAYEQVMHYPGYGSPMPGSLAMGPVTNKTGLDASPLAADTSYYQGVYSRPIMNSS
In short: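 HepG2 cells transiently transfected with multiple cis-regulated reporter transcription units, dosed for 24 h. Reporter mRNA measured by RT-PCR, 6-FAM labelling, HpaI digestion and capillary electrophoresis; bidirectional fitting against DMSO baseline.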

[17] = ATG_FoxO_CIS: Attagene CIS-FACTORIAL HepG2 Assay for human Forkhead box O (FoxO) (AID 2282943); conditions: HepG2 Attagene cis-reporter, FoxO element, mRNA; actives raise or lower the signal
In short: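 HepG2, transient MRTU transfection (cis element, endogenous TFs). Dose 24 h. TriZol RNA → oligo(dT) RT → PCR → 6-FAM primer extension → HpaI cut → CE. Gain/loss vs DMSO.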

[18] = ATG_GATA_CIS: Attagene CIS-FACTORIAL HepG2 Assay for human GATA Binding Protein (AID 2282944); conditions: HepG2 GATA cis-element reporter, Attagene multiplex mRNA; actives raise or lower the signal
In short: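 Endogenous transcription factor activity was captured through cis-promoter-driven reporters in transfected HepG2 cells. After 24 h exposure, reporter transcripts were quantified by RT-PCR with fluorescent capillary electrophoresis, and responses fitted both directions against DMSO.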

[19] = ATG_GLI_CIS: Attagene CIS-FACTORIAL HepG2 Assay for human Zinc Finger Protein GLI1 (AID 2282945); conditions: HepG2, Attagene cis-factorial reporter mRNA, GLI element; actives raise or lower the signal
In short: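 Bidirectional curve fits relative to DMSO, using reporter mRNA levels from RT-PCR plus capillary electrophoresis. Cells were HepG2 transiently carrying cis-regulated reporter constructs, harvested 24 h after dosing.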

[20] = target: Retinoic acid receptor alpha (Homo sapiens) (UniProt P10276); experiment: ATG_DR5_RAR_CIS: Attagene CIS-FACTORIAL HepG2 Assay for human Retinoic Acid Receptor Alpha (RARE), DR5 submotif (AID 2282934); conditions: HepG2 Attagene cis-factorial RARE DR5 reporter, mRNA; actives raise or lower the signal
Retinoic acid receptor alpha (Homo sapiens), sequence (P10276 whole entry, looked up): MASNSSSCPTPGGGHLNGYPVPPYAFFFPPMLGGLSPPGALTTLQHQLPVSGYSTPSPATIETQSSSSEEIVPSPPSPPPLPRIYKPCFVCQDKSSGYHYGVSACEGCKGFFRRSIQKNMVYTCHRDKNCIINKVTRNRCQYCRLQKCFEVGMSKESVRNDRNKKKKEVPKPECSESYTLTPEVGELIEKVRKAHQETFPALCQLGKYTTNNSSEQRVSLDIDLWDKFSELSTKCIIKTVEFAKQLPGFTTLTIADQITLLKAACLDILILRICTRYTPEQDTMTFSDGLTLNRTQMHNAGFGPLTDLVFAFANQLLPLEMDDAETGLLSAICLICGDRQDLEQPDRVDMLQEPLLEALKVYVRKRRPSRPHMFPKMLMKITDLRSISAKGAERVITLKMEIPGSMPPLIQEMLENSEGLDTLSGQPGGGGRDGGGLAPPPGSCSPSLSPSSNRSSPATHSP
In short: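 Transient MRTU transfection of HepG2; 24 h compound treatment; TriZol RNA, oligo(dT) RT, PCR, FAM labelling, capillary electrophoresis. Bidirectional fit vs DMSO. Endogenous TF activity at DR5 RARE.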

In the case of `COc1ccnc(CS(=O)c2nc3cc(OC(F)F)ccc3[nH]2)c1OC` (stereo not drawn), the outcome [1] is reported as “inactive”, the outcome [2] is reported as “inactive” and the outcome [3] is reported as “inactive”. The outcome [4] was “inactive”, the outcome [5] was “inactive” and the outcome [6] was “inactive”. The outcome [7] was “inactive”, the outcome [8] was “inactive” and the outcome [9] was “inactive”. For the same compound, the outcome [10] was “inactive”, the outcome [11] was “inactive” and the outcome [12] was “inactive”. For the same compound, the outcome [13] was “inactive”, the outcome [14] was “inactive” and the outcome [15] was “inactive”. The outcome [16] was “inactive”, the outcome [17] was “inactive” and the outcome [18] was “inactive”. For the same compound, the outcome [19] was “inactive”.
With `N#Cc1ccc(CC(=NNC(=O)Nc2ccc(OC(F)(F)F)cc2)c2cccc(C(F)(F)F)c2)cc1` the outcome [1] was “inactive”, the outcome [2] was “inactive” and the outcome [3] was “inactive”. The outcome [4] was “inactive”, the AC50 [5] was 53.1 µM (active) and the outcome [6] was “inactive”. The outcome [7] was “inactive”, the outcome [8] was “inactive” and the outcome [9] was “inactive”. The outcome [10] was “inactive”, the outcome [11] was “inactive” and the outcome [12] was “inactive”. The outcome [13] was “inactive”, the outcome [14] was “inactive” and the outcome [15] was “inactive”. For the same compound, the outcome [16] was “inactive”, the outcome [17] was “inactive” and the outcome [18] was “inactive”. The outcome [19] was “inactive”.
For `CC(=O)C=CC1=C(C)CCCC1(C)C`, the outcome [1] was “inactive”, the outcome [2] was “inactive” and the outcome [3] was “inactive”. For the same compound, the AC50 [4] was 3.8 µM (active), the outcome [5] was “inactive” and the outcome [6] was “inactive”. For the same compound, the outcome [7] was “inactive”, the outcome [8] was “inactive” and the outcome [9] was “inactive”. For the same compound, the outcome [10] was “inactive”, the outcome [11] was “inactive” and the outcome [12] was “inactive”. The outcome [13] was “inactive”, the outcome [14] was “inactive” and the outcome [15] was “inactive”. For the same compound, the outcome [16] was “inactive”, the outcome [17] was “inactive” and the outcome [18] was “inactive”. The outcome [19] was “inactive”.
For `CCCCCCCCCCN`, the outcome [1] was “inactive”, the outcome [2] was “inactive” and the outcome [3] was “inactive”. The outcome [4] was “inactive”, the outcome [5] was “inactive” and the outcome [6] was “inactive”. For the same compound, the outcome [7] was “inactive”, the outcome [8] was “inactive” and the outcome [20] was “inactive”. The outcome [9] was “inactive”, the outcome [10] was “inactive” and the outcome [11] was “inactive”. The outcome [12] was “inactive”, the outcome [13] was “inactive” and the outcome [15] was “inactive”. The outcome [16] was “inactive”, the outcome [17] was “inactive” and the outcome [18] was “inactive”. For the same compound, the outcome [19] was “inactive”.
In the case of `CCc1c(C)cc(N)c(CC)c1N`, the outcome [1] is reported as “inactive”, the outcome [2] is reported as “inactive” and the outcome [3] is reported as “inactive”. For the same compound, the outcome [4] was “inactive”, the AC50 [5] was 79.3 µM (active) and the outcome [6] was “inactive”. The outcome [7] was “inactive”, the outcome [8] was “inactive” and the outcome [9] was “inactive”. For the same compound, the outcome [10] was “inactive”, the outcome [11] was “inactive” and the outcome [12] was “inactive”. The outcome [13] was “inactive”, the outcome [14] was “inactive” and the outcome [15] was “inactive”. The outcome [16] was “inactive”, the outcome [17] was “inactive” and the outcome [18] was “inactive”. The outcome [19] was “inactive”.
For `CCCCCCCCC`, the outcome [1] was “inactive”, the outcome [2] was “inactive” and the outcome [3] was “inactive”. For the same compound, the outcome [4] was “inactive”, the outcome [5] was “inactive” and the outcome [6] was “inactive”. For the same compound, the outcome [7] was “inactive”, the outcome [8] was “inactive” and the outcome [9] was “inactive”. The outcome [10] was “inactive”, the outcome [11] was “inactive” and the outcome [12] was “inactive”. For the same compound, the outcome [13] was “inactive”, the AC50 [14] was 63.2 µM (active) and the outcome [15] was “inactive”. For the same compound, the outcome [16] was “inactive”, the outcome [17] was “inactive” and the outcome [18] was “inactive”. The outcome [19] was “inactive”.
With `Cc1ncc([N+](=O)[O-])n1C` the outcome [1] was “inactive”, the outcome [2] was “inactive” and the outcome [3] was “inactive”. The outcome [4] was “inactive”, the outcome [5] was “inactive” and the outcome [6] was “inactive”. The outcome [7] was “inactive”, the outcome [8] was “inactive” and the outcome [9] was “inactive”. The outcome [10] was “inactive”, the outcome [11] was “inactive” and the outcome [12] was “inactive”. The outcome [13] was “inactive”, the outcome [14] was “inactive” and the outcome [15] was “inactive”. For the same compound, the outcome [16] was “inactive”, the outcome [17] was “inactive” and the outcome [18] was “inactive”. The outcome [19] was “inactive”.
